32 molecules from PubChem BioAssay (NCATS) can be followed below.

Each structure is given as a SMILES string. Values without a mark were called inactive. Records with an inconclusive call do not appear. Active and inactive are the calls of the source. Unless noted, the call rests on the fitted dose curve; in most records, active means well fitted curve in either direction with a large enough effect (not every such curve was filed as active); inconclusive means small, poorly fitted or top-dose-only effect, or another doubt; inactive means flat fitted curve, though single readings scatter.

Assay [1] is described as follows: AP1 Signaling Pathway (AID 357).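 Further: ME-180 reporter cells stimulated with EGF at its EC50 level; on the % scale 0 is the no-effect control and ±100 the full control effect.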 The settings on record: ME-180 AP-1-bla reporter, EGF-induced, beta-lactamase ratio, 5 h; at 17.2 µM (top of the series) unless noted. The gist of the method:
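Cells are seeded overnight, exposed to compound titrations and an EC50 level of EGF for 5 hours at 37 °C, then loaded with CCF4 dye for 2.5 hours. Beta-lactamase activity under the AP-1 element is read as a blue/green ratio.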

Assay [2] is described as follows: Stat Signaling Pathway (AID 446).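 Further: ME-180 cervical cancer cells given 40 pM IL-6 alongside compound; SIE-controlled beta-lactamase reporter measured as 460/530 nm FRET emission ratio; on the % scale 0 is the no-effect control and ±100 the full control effect.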 The settings on record: ME-180 SIE beta-lactamase reporter, IL-6 stimulated, 5 h; at 17.2 µM (top of the series) unless noted. Put shortly: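 Screening format detects activators and inhibitors alike: ME-180 SIE-bla cells stimulated at 40 pM IL-6 for 5 hrs with compound, then dual-emission beta-lactamase read at 405 nm excitation.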

Assay [3] deals with Glucocorticoid receptor (Homo sapiens) (UniProt P04150). Kind of assay: GR-GFP Redistribution (AID 450;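 active means compounds whose dose series gives a full or clear partial fitted curve of increased nuclear translocation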; further: potency means the concentration at half of the fitted maximal effect).
Assay [4] can be described thus: NFAT Signaling Pathway (AID 444).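 Further: carbachol stimulus at about its EC50 of 1 µM final; on the % scale 0 is the no-effect control and ±100 the full control effect.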 The settings on record: Jurkat NFAT-bla M1, carbachol, beta-lactamase ratio, 5 h; at 17.2 µM (top of the series) unless noted. Put shortly:
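Jurkat cells with NFAT-driven β-lactamase reporter and co-expressed M1 receptor, stimulated with carbachol (final 1 uM, ~EC50), compound titration, 5 h at 37 °C. CCF4 loaded 1 h at RT; 460/530 nm ratio gave %activity and AC50.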

The nature of assay [5]: qHTS Assay for Identification of Small Molecule Agonists for Hypoxia Response Element Signaling Pathway (AID 914; active means well fitted activation curve with a large enough effect in the signal ratio, with a control signal flat, not every such curve was filed as active; the % refers to the signal ratio; further: potency means the concentration at half of the fitted maximal effect; on activation: % of control where 0% means no effect). The settings on record: ME-180 (cervical carcinoma) HRE-bla reporter, beta-lactamase ratio, CoCl2, 17 h; activation: active compounds read high. The gist of the method: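 A beta-lactamase reporter under hypoxia response element control in ME-180 cells served as the system. Compound titrations plus EC50 CoCl2 ran 17 h at 37 degrees Celsius; AC50 values were fitted from %Activity.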
On the technique in general: In qHTS, concentration-response curves come from the screen itself.

Chain of Glucocorticoid receptor (Homo sapiens) (P04150 whole entry, looked up): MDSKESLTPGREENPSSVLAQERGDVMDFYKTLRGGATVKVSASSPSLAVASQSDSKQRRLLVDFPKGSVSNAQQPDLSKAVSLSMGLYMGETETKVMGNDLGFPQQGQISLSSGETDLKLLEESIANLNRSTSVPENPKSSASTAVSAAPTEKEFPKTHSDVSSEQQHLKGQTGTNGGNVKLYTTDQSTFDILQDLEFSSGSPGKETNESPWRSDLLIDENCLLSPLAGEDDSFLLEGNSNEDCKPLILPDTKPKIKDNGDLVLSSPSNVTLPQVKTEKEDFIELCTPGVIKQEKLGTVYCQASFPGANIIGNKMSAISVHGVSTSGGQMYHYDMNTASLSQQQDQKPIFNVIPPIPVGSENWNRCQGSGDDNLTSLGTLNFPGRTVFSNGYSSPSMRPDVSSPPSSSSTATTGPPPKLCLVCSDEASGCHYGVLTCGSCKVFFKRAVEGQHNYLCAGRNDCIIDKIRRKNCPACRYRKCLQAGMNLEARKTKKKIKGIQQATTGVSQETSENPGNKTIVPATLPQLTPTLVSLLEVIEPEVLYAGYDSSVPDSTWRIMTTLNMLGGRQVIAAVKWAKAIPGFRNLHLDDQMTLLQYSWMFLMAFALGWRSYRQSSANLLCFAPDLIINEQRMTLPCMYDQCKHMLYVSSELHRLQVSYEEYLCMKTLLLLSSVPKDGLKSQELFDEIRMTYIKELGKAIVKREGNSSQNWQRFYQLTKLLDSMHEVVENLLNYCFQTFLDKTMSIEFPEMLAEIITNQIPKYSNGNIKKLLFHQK

Consider `CCC1CCCCN1c1nc(-c2ccncc2)nc2ccccc12` (centres undefined), for which the activity change, negative = inhibition in assay [1] is -20.7%. Moreover, the activity, negative = inhibition in assay [2] is -2.48%. The Potency in assay [3] is above 20.6 µM.
Consider `CCOC(=O)C(O)(C1C(=O)CC(C)(C)CC1=O)C(F)(F)F` (centres undefined), for which the figures for the activity change, negative = inhibition in assay [1] and in assay [4] were 10.7% and 7.75%, respectively. Moreover, the Potency in assay [5] is 10 µM (active).
As for `COc1ccc(CCCNC(=O)CC#N)cc1OC`, the activity change, negative = inhibition is 13.8% in assay [1] and -4.61% in assay [4]. The Potency in assay [3] was above 20.6 µM. Also, the activation in assay [5] is 5.59%.
Consider `COCCCNc1nc(-c2ccncc2)nc2ccccc12`, for which the activity change, negative = inhibition in assay [1] is -12.4%. Also, the activity, negative = inhibition in assay [2] was -12.9%. Moreover, the Potency in assay [3] is above 20.6 µM.
For the molecule `Cc1ccc(CNC(=O)c2cc3c(=O)n4ccccc4nc3n(CC3CCCO3)c2=N)cc1` (centres undefined), the activity change, negative = inhibition in assay [1] is 20.6%; in assay [4], 21.8%. Also, the Potency in assay [3] was above 20.6 µM; in assay [5] it was 7.94 µM (active).
As to `COc1cccc(CNc2ccc(Br)cn2)c1O`, the activity change, negative = inhibition in assay [1] is -25.3%. The activity, negative = inhibition in assay [2] was -14.6%. The Potency in assay [3] is above 20.6 µM.
The corresponding values for `Cc1ccccc1OCc1nc2ccccc2c(=O)n1NC(=O)c1ccco1` are 4.16%, 1.48% and above 20.6 µM.
The corresponding values for `CN1CCN(C(=O)CSc2nc(-c3cccs3)ccc2C#N)CC1` are -11%, -1.05% and above 20.6 µM.
As for `CC1(C)Cc2c(C#N)c(NCC3CCCO3)nc(-c3ccco3)c2CO1` (centres undefined), the figures for the activity change, negative = inhibition in assay [1] and in assay [4] were -9.98% and 5.63%, respectively. Moreover, in assay [3], the Potency is above 20.6 µM. Further, the activation in assay [5] is 25.9%.
The like results for `COc1ccc(-c2nn3c(COc4ccccc4)nnc3s2)cc1OC` were, in that order, -9.35%, 6.83%, above 20.6 µM and -19.3%.
`COc1ccc(N2CCN(c3oc(COc4ccc(Cl)cc4)nc3C#N)CC2)cc1`: the activity change, negative = inhibition in assay [1] was -27.6%. In addition, in assay [2], the activity, negative = inhibition is 11.6%. The Potency in assay [3] was above 20.6 µM.
For `COc1ccc2c(c1OC)C(=O)N1c3ccccc3C(=O)N(c3ccccc3)C21` (centres undefined), the activity change, negative = inhibition in assay [1] was -9.35%. Besides, in assay [2], the activity, negative = inhibition was 0.163%. Also, in assay [3], the Potency was above 20.6 µM.
On to `CC(C)C1=C2OC(N)=C(C#N)C(C#N)=C2C(C)CC1` (centres undefined), for which, in assay [1], the activity change, negative = inhibition is -2.44%. The activity, negative = inhibition in assay [2] is 5.25%. Besides, in assay [3], the Potency is above 20.6 µM.
The corresponding values for `Cc1nnc(C)n1/N=C/c1cc(Br)cc(Br)c1O` are -5.92%, -19.2% and above 20.6 µM.
The like results for `COc1cc(OC)cc(C(=O)N2CCC(N3CCCCCC3)CC2)c1` were, in that order, -0.714%, 0.747% and above 20.6 µM.
On to `Cc1ccc(CNc2oc(COc3ccccc3Cl)nc2C#N)cc1`, for which the activity change, negative = inhibition in assay [1] is 39.1%. Moreover, the activity, negative = inhibition in assay [2] is -8.99%. In assay [3], the Potency is above 20.6 µM.
The like results for `CCCCCSc1nc(N2CCOCC2)c2c(c1C#N)CC(C)(C)OC2` were, in that order, -13.1%, 9.95% and above 20.6 µM.
The corresponding values for `Cc1ccc(SCc2c(C#N)c3ccccc3n2C)cc1` are -29.6%, -15.3% and above 20.6 µM.
The corresponding values for `C/C(=N\O)c1ccc2[nH]ccc2c1` are 2.69%, 13.9% and above 20.6 µM.
For the molecule `CCOC(=O)c1[nH]c2ccc(OC)cc2c1NC(=O)CCN1CCN(Cc2ccccc2)CC1`, in assay [1], the activity change, negative = inhibition is -6.55%. The activity, negative = inhibition in assay [2] is 4.87%. Moreover, the Potency in assay [3] was above 20.6 µM.
The corresponding values for `O=C(NCc1ccco1)c1cnn2c(C(F)(F)F)cc(-c3ccco3)nc12` are -3.32%, 10.1% and above 20.6 µM.
With `COc1cccc(C2=CC(c3ccc(N(C)C)cc3)n3nnnc3N2)c1` (centres undefined), in assay [1], the activity change, negative = inhibition is -12.2%. In addition, the activity, negative = inhibition in assay [2] was 14.4%. The Potency in assay [3] is above 20.6 µM.
The like results for `Cc1cc(=O)oc2c(CN3CCC(C)CC3)c(O)c(Cl)cc12` were, in that order, 22.4%, 7.86% and above 20.6 µM.
Consider `Cc1ccc(NC(=O)CSC2=C(C#N)C(c3ccco3)C3=C(CCCC3=O)N2)cc1` (centres undefined), for which the activity change, negative = inhibition in assay [1] is -26.3%. Besides, the activity, negative = inhibition in assay [2] was 30.5%. Moreover, in assay [3], the Potency was above 20.6 µM.
The like results for `C=CCn1c(SCC#N)nc2c(c1=O)C(C)(C)Cc1ccccc1-2` were, in that order, -2.85%, -1.93% and above 20.6 µM.
In the case of `CCCCCCOc1ccc(C(=O)n2cnc(N)n2)cc1`, the activity change, negative = inhibition in assay [1] was -12.8%. Moreover, in assay [2], the activity, negative = inhibition was 27.4%. In addition, the Potency in assay [3] is above 20.6 µM.
The corresponding values for `CC(C)C(=O)N1CCN(c2nc(-c3ccccc3)c3c(c2C#N)CCCC3)CC1` are -14.8%, -9.28% and above 20.6 µM.
The like results for `Nc1ccc2c(c1)N1CCN=C1S2` were, in that order, -0.461%, 8.4% and above 20.6 µM.
In the case of `CCOC(=O)c1c(NC(=O)CCN2CCOCC2)sc2c1CC(C)(C)OC2`, in assay [1], the activity change, negative = inhibition was -21.7%. In assay [2], the activity, negative = inhibition is -5.77%. The Potency in assay [3] is above 20.6 µM.
As to `CCN(CC)c1ccc(C2Nc3cccc4cccc(c34)N2)c(O)c1`, the activity change, negative = inhibition in assay [1] is -17.3%. Moreover, the activity, negative = inhibition in assay [2] was -17.7%. The Potency in assay [3] is above 20.6 µM.
Take `COc1ccccc1-c1nnc2n1N=C(c1ccc(O)c(O)c1)CS2`: in assay [1], the activity change, negative = inhibition is 10.7%. Moreover, the activity, negative = inhibition in assay [2] is -15.4%.
Regarding `CCOC(=O)N1CC=C2C(C#N)=C(N)C(C#N)(C#N)[C@H](c3cccs3)[C@H]2C1`, the activity change, negative = inhibition in assay [1] is 6.03%. The activity, negative = inhibition in assay [2] is -16%. The Potency in assay [3] was above 20.6 µM.
